# Only some compounds are listed: those with a hit (about 5% of all), similar ones and a draw of the others.
# Vaccinia Venus = qHTS for Stage-Specific Inhibitors of Vaccinia Orthopoxvirus: Venus Reporter Primary qHTS; 330,000 compounds, 0.46% hits; Potency, µM (highest dose often 36.5 µM), most hits filed as inhibitors; Vaccinia virus Venus reporter expression, fluorescence; calls by dose curve; tested in A549 cells; also: nearly all actives have a fitted effect of over 30% in size
# Tb PYK inh = qHTS of Trypanosoma Brucei Inhibitors | TbPYK enzyme, Kinase-Glo Plus ATP luminescence, 45 min | Potency, µM (top dose mostly 76.8 µM), actives largely listed as inhibitors | 410,000 compounds, 0.12% hits | AID 624173, 2012; also: nearly all actives have a fitted effect of over 50% in size
#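 ADP (130 uM final) triggers the TbPYK reaction after compound addition; incubation is 45 min at room temperature. Kinase-Glo Plus is then added and luminescence imaged. Normalized data are fitted to concentration-effect curves.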
# HCMV inh = qHTS Assay for inhibitors of the human cytomegalovirus (HCMV); HFF cells, HCMV-luciferase reporter, 72 h; stronger effect = lower value; activity change, negative = inhibition, % at 57.5 µM; 410,000 compounds, 4.5% hits; AID 1259415, 2018; in the data active = activity change below about -60%; inconclusive = no clear call, values can overlap the other calls; inactive = above about -39%
#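 Two compound doses tested in HFFs infected with HCMV-luciferase, MOI 1 PFU/cell, 72 h at 37C. Lysate luminescence read with OneGlo; data normalized against buffer-only and 10uM Salinomycin inhibitor controls.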
# LmPK inh = qHTS Assay for Inhibitors of Leishmania Mexicana Pyruvate Kinase (LmPK) | Q27686 | purified LmPK, Kinase-Glo ATP luminescence, 1 h | Potency, µM (series often up to 57.5 µM), hits mostly inhibitors | 290,000 compounds, 0.37% hits
# Target sequence (Q27686 whole entry, looked up): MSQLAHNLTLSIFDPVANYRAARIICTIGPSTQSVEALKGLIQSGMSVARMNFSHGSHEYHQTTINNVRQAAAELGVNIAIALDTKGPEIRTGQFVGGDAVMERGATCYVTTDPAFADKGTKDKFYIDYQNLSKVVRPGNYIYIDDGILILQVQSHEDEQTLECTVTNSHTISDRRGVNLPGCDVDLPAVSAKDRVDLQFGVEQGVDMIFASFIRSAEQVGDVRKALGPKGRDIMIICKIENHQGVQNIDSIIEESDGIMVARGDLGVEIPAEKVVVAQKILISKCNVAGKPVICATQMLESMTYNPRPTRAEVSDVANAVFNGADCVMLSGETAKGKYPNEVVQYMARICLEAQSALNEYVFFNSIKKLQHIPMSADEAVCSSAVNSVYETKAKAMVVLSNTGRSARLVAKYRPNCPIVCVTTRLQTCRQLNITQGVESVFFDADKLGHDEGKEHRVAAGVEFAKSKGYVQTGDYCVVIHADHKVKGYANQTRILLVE
#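 Purified LmPK (0.1 nM) with 0.5 mM PEP and 0.1 mM ADP in imidazole buffer pH 7.2 with MgCl2/KCl, 1 h at room temperature. ATP formed was read by luciferase luminescence and normalized to no-enzyme and uninhibited controls.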
# VACV mCherry inh = qHTS for Stage-Specific Inhibitors of Vaccinia Orthopoxvirus: mCherry Reporter Primary qHTS | Vaccinia virus mCherry reporter infection, fluorescence | Potency, µM (highest dose often 36.5 µM), most hits filed as inhibitors | 310,000 compounds, 0.63% hits | AID 720579, 2013; calls by dose curve; tested in A549 cells; also: nearly all actives have a fitted effect of over 35% in size
# Hits are given with their value; - = inactive; ? = inconclusive; . = no result shown; ! = not confirmed by another sample. Unless noted, calls follow the shape of the dose curve; as a rule, active = well fitted curve in the direction sought with a large enough effect; inconclusive = small, poorly fitted or top-dose-only effect, or another doubt; inactive = no such curve, though single readings can be large; an effect the other way counts as inactive or inconclusive.
SMILES,Vaccinia Venus,Tb PYK inh,HCMV inh,LmPK inh,VACV mCherry inh
CCn1c(=NC(=O)CCS(=O)(=O)c2ccccc2)sc2cccc(OC)c21,-,-,-74,-,?
COc1ccc(OCCOC(=O)CNC(=O)c2cccc(C)c2)cc1,-,-,-,.,-
COc1ccc(-c2cc3ncc(-c4ccccc4)c(N)n3n2)cc1,?,-,-,16µM,?
Nc1c(C(=O)Nc2ccccc2Cl)c2ccccn2c1C(=O)c1ccccc1,-,-,-,.,-
CC(C)[C@H](N)c1cn([C@@H](CO)C(=O)N2CCNCC2)nn1,-,-,-,.,-
Fc1ccc(-n2nnc(-c3nccs3)n2)cc1,-,-,-,14µM,-
O=c1[nH]c2ccccc2n1C1CCN(C(c2ccnc3ccccc23)c2nnnn2-c2ccc3c(c2)OCCO3)CC1 (stereo unspecified),-,-,-76,.,-
CCOc1ccc(-c2nnc(-c3cccs3)o2)cc1,.,-,-,-,.
CC1CCN(S(=O)(=O)c2cc(C(=O)NCc3ccccc3)n(C)c2)CC1,-,-,-81,.,-
S=c1[nH]nc(COc2ccc3c(c2)OCO3)n1-c1ccccc1,-,?,-,?,.
COc1ccc(C)cc1N(CC(=O)N1CCCCCC1)S(=O)(=O)c1ccc(C)cc1,-,-,-,-,-
C[C@H](N)[C@@H](O)c1ccccc1,.,-,.,.,.
COc1ccc(OC)c(NC(=O)CSC2=NN3CCCC(=O)N=C3S2)c1,-,-,-,-,-
O=C(CCCOc1ccc(Cl)cc1Cl)N/N=C/c1ccccc1O,?,-,-104,-,7.1µM
COc1ccc(CCn2c(-c3ccc(C(C)(C)C)cc3)n[nH]c2=S)cc1OC,-,14.1µM,-,-,-
O=C(Nc1cccc2ccccc12)c1nn(C23CC4CC(CC(C4)C2)C3)cc1[N+](=O)[O-],.,-,-71,-,.
COc1ccc(N(CC(=O)NCc2ccco2)S(C)(=O)=O)cc1OC,.,-,-,-,.
CC(C)c1ccc(Nc2cc(C(=O)NCCCN(C)Cc3ccccc3)c3ccccc3n2)cc1,?,-,-,.,?
c1cc(-c2nnc3sc(C4CCCCC4)nn23)ccn1,.,-,-80,-,.
O=C(NCCN1CCC(n2c(=O)[nH]c3ccccc32)CC1)c1ccc(Cl)cc1Cl,-,-,-,.,-
c1ccc(COc2ccc(-c3cc4nc(NCCCn5ccnc5)ccn4n3)cc2)cc1,-,-,-,.,-
COc1ccc(Nc2nc(NCC3CCCO3)c3ccccc3n2)c(OC)c1 (stereo unspecified),-,-,-91,-,?
COc1ccccc1-n1c(N)cc(=O)nc1SCC(=O)Nc1cc(C)on1,-,-,-,-,-
CC1(CCl)N([O-])C2=C(CCCC2)[N+]1=O (stereo unspecified),?,-,-,-,?
COc1cccc2c1C1COC3C4CC(C(=O)O)C(C(C2)N13)N4C (stereo unspecified),-,-,-96,.,-
SMILES,Vaccinia Venus,Tb PYK inh,HCMV inh,LmPK inh,VACV mCherry inh
CCc1ccc(C(=O)c2cn(CC(=O)Nc3ccc(F)cc3)c3ccc(OC)cc3c2=O)cc1,-,-,-71,.,-
O=[N+]([O-])c1ccc(NS(=O)(=O)c2ccc(Cl)c(Cl)c2)cc1,-,-,-64,.,-
CCOC(=O)c1cc2c(=O)n3ccccc3nc2n(C(C)C)c1=NC(=O)c1c(-c2c(F)cccc2Cl)noc1C,-,-,-90!,-,-
Cc1cc2c(cc1C)C(c1cccc([N+](=O)[O-])c1)CC(=O)N2 (stereo unspecified),1µM,-,-,-,0.35µM
Cc1ccc(NC(=O)CSc2nc3ccccc3c3nc(CCc4c(C)n[nH]c4C)nn23)cc1F,.,-,?,-,.
CC(C)Cc1ccc(CN2CCCC(NC(=O)c3cccc(-n4cnnc4)c3)C2)cc1 (stereo unspecified),-,-,-60,-,?
C[C@@H]1CN([C@H](C)CO)C(=O)c2c(c3ccccc3n2C)-c2ccccc2CO[C@H]1CN(C)Cc1ccc(C(F)(F)F)cc1,?,-,-106,.,?
S=c1[nH]nc(-c2ccc3c(c2)OCO3)n1-c1ccccc1,-,?,-,7.08µM,-
CCc1nc(NCC2CCCO2)c2oc3ccccc3c2n1 (stereo unspecified),-,-,-84,-,.
O=C(CCc1c[nH]c2ccccc12)Nc1ccc(Nc2ccncc2)cc1,.,.,-,.,.
COc1ccc(CN2CCN(C(=O)Cn3ncn4cccc4c3=O)CC2)c(OC)c1OC,.,-,-64,-,.
Cc1ccc(N/C=C(\C#N)c2ccc(OCCCF)cc2)cc1,-,-,-,-,-
COc1ccc(OCC(O)CN2CCCC2)cc1 (stereo unspecified),.,-,-,-,.
Cc1ccc(-n2c(-c3cccc(C)c3)n[nH]c2=S)cc1,-,2.82µM,-,8.91µM,-
COc1ccc(Nc2cc(C(=O)NCCCN(C)C3CCCCC3)c3ccccc3n2)cc1,-,-,-107,.,-
O=c1[nH]c2ccccc2n1CCCN1CCC(n2c(=O)[nH]c3cc(Cl)ccc32)CC1,-,-,-78.5,-,-
C/C(=N\Nc1ccc2nncn2n1)c1ccccn1,?,-,-96,-,?
Cc1cccc(-n2c(-c3ccncc3)n[nH]c2=S)c1,-,?,-,14.1µM,.
O=C(O)CNC1=NCCCCC1,-,-,-,-,-
COC(=O)CN1C(=O)[C@H]2[C@@H](c3ccc(C)o3)N3C(=O)CN(Cc4ccccc4)C(=O)[C@@]3(C)[C@H]2C1=O,-,-,-83,-,-

# Assay outcomes (PubChem BioAssay)
